The record followed here is ChEMBL document CHEMBL2218924, “A broad activity screen in support of a chemogenomic map for kinase signalling research and drug discovery” (Biochem J, 2013).

The target in experiment [1] is Tyrosine-protein kinase Yes (Homo sapiens) (UniProt P07947). Particulars: at 1 µM; call rule not given here.
For experiment [2] the target is unchanged. Particulars: at 10 µM.
Experiment [3] addresses T1, Tyrosine-protein kinase ZAP-70 (Homo sapiens) (UniProt P43403).
T1 sequence (whole entry): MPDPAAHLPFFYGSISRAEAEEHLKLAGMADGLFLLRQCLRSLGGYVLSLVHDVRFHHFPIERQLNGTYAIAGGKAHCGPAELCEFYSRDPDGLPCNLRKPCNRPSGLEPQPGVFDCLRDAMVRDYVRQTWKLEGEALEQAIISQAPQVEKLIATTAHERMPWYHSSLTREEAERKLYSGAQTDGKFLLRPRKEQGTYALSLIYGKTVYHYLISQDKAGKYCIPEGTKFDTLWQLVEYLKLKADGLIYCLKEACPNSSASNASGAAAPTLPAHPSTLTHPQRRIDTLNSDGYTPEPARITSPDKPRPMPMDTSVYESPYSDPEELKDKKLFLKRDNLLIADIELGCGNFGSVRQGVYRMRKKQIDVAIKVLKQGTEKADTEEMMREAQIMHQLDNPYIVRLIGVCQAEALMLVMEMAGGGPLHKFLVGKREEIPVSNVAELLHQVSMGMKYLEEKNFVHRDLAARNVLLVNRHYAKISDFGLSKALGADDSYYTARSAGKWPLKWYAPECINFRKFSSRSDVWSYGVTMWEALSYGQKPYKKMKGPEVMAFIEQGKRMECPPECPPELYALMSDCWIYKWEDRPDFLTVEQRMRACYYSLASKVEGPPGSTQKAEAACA
Particulars: at 1 µM.

In experiment [4] the target is T1, Tyrosine-protein kinase ZAP-70 (Homo sapiens). The following applies: at 10 µM.
The target in experiment [5] is Mast/stem cell growth factor receptor Kit (Homo sapiens) (UniProt P10721). Particulars: at 1 µM.
Chain of Mast/stem cell growth factor receptor Kit (Homo sapiens) (P10721 whole entry): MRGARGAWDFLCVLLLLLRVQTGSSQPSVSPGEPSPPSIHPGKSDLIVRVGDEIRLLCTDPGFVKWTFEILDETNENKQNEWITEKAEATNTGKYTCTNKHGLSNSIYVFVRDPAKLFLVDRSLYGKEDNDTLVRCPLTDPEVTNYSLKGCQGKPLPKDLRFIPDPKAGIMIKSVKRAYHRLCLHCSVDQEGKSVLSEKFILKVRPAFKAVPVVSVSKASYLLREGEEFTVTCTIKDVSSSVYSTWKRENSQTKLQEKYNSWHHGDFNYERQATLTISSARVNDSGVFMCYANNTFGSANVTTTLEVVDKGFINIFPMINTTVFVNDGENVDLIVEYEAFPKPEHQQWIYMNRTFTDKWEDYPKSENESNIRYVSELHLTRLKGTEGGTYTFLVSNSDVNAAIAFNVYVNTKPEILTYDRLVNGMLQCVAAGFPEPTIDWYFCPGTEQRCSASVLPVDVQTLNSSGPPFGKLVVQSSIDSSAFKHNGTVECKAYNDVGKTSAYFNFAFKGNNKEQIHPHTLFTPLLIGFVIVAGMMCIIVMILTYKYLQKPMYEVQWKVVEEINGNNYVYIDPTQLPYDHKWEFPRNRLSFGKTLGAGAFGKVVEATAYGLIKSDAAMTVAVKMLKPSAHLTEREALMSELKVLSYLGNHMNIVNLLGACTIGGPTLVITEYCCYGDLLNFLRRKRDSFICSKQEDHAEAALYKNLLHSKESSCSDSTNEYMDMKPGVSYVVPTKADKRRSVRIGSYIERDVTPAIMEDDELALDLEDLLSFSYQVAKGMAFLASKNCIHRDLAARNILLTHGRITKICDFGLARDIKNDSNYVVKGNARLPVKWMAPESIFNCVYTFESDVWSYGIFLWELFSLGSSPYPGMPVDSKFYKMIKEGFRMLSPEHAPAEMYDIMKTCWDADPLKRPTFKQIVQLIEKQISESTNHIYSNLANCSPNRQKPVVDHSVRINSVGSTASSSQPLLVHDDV
Experiment [6] has the same target. The following applies: at 10 µM.
Experiment [7] deals with Serine/threonine-protein kinase mTOR (Homo sapiens) (UniProt P42345). The following applies: at 1 µM.
For experiment [8] the target is unchanged. Particulars: at 10 µM.
For experiment [9], the target named is Ribosomal protein S6 kinase beta-1 (Homo sapiens) (UniProt P23443). Particulars: at 10 µM.
Chain of Ribosomal protein S6 kinase beta-1 (Homo sapiens) (P23443 whole entry, looked up): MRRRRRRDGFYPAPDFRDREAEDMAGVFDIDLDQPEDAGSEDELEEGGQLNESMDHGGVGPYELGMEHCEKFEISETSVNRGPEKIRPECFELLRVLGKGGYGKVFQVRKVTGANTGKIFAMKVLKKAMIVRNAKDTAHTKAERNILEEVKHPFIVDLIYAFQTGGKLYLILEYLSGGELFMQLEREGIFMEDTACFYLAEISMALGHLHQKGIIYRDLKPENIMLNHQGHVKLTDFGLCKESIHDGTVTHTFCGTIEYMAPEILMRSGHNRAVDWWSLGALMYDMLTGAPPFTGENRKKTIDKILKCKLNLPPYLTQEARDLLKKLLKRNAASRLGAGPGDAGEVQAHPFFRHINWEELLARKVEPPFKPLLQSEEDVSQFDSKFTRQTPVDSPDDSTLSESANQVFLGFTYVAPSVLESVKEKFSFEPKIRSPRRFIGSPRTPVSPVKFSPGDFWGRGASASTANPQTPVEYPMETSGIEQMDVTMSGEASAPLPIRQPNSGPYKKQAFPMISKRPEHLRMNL
For experiment [10], the target named is Death-associated protein kinase 3 (Homo sapiens) (UniProt O43293). Particulars: at 10 µM.
Chain of Death-associated protein kinase 3 (Homo sapiens) (O43293 whole entry, looked up): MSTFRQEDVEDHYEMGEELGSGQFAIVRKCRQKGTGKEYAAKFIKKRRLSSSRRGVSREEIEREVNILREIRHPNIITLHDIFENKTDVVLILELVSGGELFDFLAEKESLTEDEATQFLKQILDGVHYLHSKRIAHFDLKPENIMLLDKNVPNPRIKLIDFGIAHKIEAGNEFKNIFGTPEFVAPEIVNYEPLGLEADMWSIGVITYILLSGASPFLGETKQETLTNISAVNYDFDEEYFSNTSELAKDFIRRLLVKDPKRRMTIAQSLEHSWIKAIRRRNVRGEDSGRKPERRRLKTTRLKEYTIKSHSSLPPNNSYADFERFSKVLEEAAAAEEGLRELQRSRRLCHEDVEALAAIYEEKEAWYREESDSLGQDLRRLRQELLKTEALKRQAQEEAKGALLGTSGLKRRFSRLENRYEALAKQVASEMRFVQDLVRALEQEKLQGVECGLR
Experiment [11] addresses RAF proto-oncogene serine/threonine-protein kinase (Homo sapiens) (UniProt P04049). The following applies: at 1 µM.
Experiment [12] shares this target. The following applies: at 10 µM.
Experiment [13] concerns the target Proto-oncogene tyrosine-protein kinase Src (Homo sapiens) (UniProt P12931). The following applies: at 10 µM.
The target of experiment [14] is Ribosomal protein S6 kinase beta-1 (Homo sapiens) (UniProt P23443). The following applies: at 1 µM.
Experiment [15] deals with T2, Eukaryotic elongation factor 2 kinase (Homo sapiens) (UniProt O00418).
T2 sequence (whole entry): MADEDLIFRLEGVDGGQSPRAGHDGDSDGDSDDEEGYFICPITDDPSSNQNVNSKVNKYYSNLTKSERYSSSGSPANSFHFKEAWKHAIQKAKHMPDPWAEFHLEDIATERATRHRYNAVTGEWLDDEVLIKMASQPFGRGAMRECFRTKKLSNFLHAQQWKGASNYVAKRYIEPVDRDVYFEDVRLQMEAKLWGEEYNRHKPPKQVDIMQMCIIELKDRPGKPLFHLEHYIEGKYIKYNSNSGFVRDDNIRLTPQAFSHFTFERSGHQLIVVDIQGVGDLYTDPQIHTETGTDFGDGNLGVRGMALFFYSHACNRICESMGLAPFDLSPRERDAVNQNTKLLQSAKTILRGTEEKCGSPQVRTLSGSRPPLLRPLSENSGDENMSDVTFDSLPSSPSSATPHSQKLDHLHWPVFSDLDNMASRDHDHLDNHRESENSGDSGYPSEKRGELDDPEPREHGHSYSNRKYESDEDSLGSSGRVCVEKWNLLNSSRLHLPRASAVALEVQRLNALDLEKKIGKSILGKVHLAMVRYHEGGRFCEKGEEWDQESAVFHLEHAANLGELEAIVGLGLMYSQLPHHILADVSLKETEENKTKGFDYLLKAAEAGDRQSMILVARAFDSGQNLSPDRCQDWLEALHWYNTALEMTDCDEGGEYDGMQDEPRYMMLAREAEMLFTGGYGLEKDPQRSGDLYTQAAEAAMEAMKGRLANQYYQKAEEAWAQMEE
The following applies: at 1 µM.

Experiment [16] deals with T2, Eukaryotic elongation factor 2 kinase (Homo sapiens). The following applies: at 10 µM.
The target of experiment [17] is Serine/threonine-protein kinase mTOR (Homo sapiens) (UniProt P42345). The following applies: at 1 µM. This is another data set of the same source.
Experiment [18] shares this target. The following applies: at 10 µM. This is another data set of the same source.

Chain of RAF proto-oncogene serine/threonine-protein kinase (Homo sapiens) (P04049 whole entry): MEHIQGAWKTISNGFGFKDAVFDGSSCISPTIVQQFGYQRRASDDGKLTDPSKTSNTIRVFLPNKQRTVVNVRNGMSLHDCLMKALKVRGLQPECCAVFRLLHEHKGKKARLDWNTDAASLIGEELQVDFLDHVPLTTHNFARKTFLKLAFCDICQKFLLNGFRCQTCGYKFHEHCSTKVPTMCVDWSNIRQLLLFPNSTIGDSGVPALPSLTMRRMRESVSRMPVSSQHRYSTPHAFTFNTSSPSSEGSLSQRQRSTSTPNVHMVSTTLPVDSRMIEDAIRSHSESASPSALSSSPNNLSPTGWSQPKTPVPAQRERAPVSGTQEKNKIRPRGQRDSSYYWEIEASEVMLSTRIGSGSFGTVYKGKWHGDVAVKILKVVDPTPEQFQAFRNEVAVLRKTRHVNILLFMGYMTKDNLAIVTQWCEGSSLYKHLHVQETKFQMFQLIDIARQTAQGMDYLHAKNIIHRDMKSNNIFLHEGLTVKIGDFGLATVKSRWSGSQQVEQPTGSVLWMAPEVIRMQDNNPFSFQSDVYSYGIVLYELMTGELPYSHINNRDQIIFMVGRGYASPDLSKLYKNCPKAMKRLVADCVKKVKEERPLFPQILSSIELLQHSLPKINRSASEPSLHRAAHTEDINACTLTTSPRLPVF
Chain of Tyrosine-protein kinase Yes (Homo sapiens) (P07947 2-543 limits assumed): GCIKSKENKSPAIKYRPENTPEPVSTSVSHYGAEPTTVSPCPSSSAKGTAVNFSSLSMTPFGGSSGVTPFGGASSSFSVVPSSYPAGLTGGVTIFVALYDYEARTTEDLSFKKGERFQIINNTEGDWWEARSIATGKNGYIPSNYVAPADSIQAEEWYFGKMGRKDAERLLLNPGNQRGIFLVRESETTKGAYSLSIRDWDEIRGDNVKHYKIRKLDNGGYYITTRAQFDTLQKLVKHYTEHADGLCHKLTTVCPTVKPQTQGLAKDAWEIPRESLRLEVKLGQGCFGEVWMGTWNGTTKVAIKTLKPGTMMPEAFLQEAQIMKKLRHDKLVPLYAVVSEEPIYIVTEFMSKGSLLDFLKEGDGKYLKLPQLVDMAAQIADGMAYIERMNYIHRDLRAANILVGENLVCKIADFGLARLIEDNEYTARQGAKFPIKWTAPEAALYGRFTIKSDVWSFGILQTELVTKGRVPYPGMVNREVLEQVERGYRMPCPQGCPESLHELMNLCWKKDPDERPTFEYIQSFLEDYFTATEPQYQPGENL
Chain of Proto-oncogene tyrosine-protein kinase Src (Homo sapiens) (P12931 2-536 limits assumed): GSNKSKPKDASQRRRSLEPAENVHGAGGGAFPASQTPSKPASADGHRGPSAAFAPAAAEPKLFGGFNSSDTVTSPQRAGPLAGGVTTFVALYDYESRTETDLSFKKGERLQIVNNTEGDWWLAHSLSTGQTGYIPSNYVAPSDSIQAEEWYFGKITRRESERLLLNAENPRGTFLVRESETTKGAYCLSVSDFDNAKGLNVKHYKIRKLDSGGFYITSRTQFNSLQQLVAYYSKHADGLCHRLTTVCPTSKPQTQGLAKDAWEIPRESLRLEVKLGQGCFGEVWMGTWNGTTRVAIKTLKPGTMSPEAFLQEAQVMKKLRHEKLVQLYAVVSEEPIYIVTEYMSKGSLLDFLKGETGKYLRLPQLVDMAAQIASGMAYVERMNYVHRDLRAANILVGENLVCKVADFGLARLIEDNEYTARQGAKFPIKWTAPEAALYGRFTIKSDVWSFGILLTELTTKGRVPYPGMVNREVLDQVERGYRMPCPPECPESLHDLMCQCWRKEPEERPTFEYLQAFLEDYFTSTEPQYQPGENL

Usually residual activity stands for the signal under treatment as a percentage of the control signal. As for `CCc1nc(-c2ccc(OC)cc2)[nH]c1-c1ccncc1`, the residual activity in experiment [1] worked out at 123%; in experiment [2], 101%; in [3] it was 119%; in experiment [4], 121%; in experiment [5], 127%; in [6], 104%. Also, the residual activity stood at 103% in [7], 73% in experiment [8] and 62% in experiment [9].
As to `COc1cc(OC)c(/C=C2\C(=O)Nc3ccccc32)c(OC)c1`, the residual activity in experiment [2] was 78%; in [3] it was 90%; in experiment [4], 82%; in experiment [10], 96%; in [11], 67%; in experiment [12], 67%. In addition, the residual activity in experiment [5] was determined as 98%; in experiment [6], 105%; in experiment [13] it was 86%; in [14] it was 124%; in experiment [9], 63%.
For the molecule `Nc1ncnc2[nH]nc(Nc3ccc(F)cc3)c12`, the residual activity in [4] is 98%.
Consider `Nc1n[nH]c2nnc(-c3c(-c4ccccc4)nn4ccccc34)cc12`, for which, in [4], the residual activity came out at 81%.
Regarding `O=C1Nc2ccc(Br)cc2/C1=C\c1cc2c([nH]1)CCCC2`, the residual activity in experiment [4] turned out to be 124%.
Still for that read-out and setting: with `CC#CC(=O)Nc1cc2c(Nc3ccc(F)c(Cl)c3)ncnc2cn1` the figure was 100%; with `O=c1c2ccccc2[nH]c(=S)n1CCN1CCC(=C(c2ccc(F)cc2)c2ccc(F)cc2)CC1`, 94%.
As to `COc1cccc(-c2cc(=O)c3ccccc3o2)c1N`, the residual activity in [4] amounted to 120%.
As to `CO[C@H]1[C@@H](OC)C[C@H](C)[C@@H](OC)C2=CC(=O)C=C(NC(=O)/C(C)=C/C=C/[C@H](OC)[C@@H](OC(N)=O)/C(C)=C/[C@@H]1C)C2=O`, the residual activity in experiment [4] came out at 112%.
Still for that read-out and setting: the value for `COc1cc2ncnc(Nc3cccc(Cl)c3)c2cc1OC` was 125%; that for `COc1cc2ncnc(Nc3ccc(NC(=O)c4ccccc4)cc3)c2cc1OC` was 104%.
As to `CC(C)(C)c1cc(C=C(C#N)C#N)cc(Br)c1O`, the residual activity was 99% in experiment [11]; 70% in [12]; 113% in experiment [5]; 102% in experiment [6]; 75% in experiment [13]; 102% in experiment [7]. The figures for the residual activity in [14] and in experiment [9] were 110% and 42%, respectively.
With `O=C1NC(=O)c2c1c1c3ccccc3[nH]c1n1cncc21`, in experiment [4], the residual activity amounted to 102%.
On to `O=C(O)/C=C/c1cc(Br)c(Br)c(Br)c1Br`, for which, in experiment [4], the residual activity was 82%.
Turning to `CCC(=O)Nc1ccc2ncnc(Nc3cccc(Br)c3)c2c1`, in experiment [4], the residual activity was determined as 109%.
Same read-out and setting: the value for `CC(=O)O/N=C1\C(=C2\C(=O)Nc3cc(Br)ccc32)Nc2ccccc21` was 87%.
On to `COc1cc2ncnc(Nc3ccc(O)c(Br)c3)c2cc1OC`, for which the residual activity in [4] turned out to be 105%.
Same read-out and setting: with `CN(C)c1ccc(/C=C2\C(=O)Nc3ccccc32)cc1` the figure was 115%.
`O=C(O)c1ccc2c3c1cccc3c(=O)n1c3ccccc3nc21`: in experiment [4], the residual activity was 111%.
On to `Cn1c2ccccc2c2c3c(c4c5ccccc5n(CCC#N)c4c21)CNC3=O`, for which the residual activity in experiment [4] turned out to be 111%.
On to `Oc1n[nH]c2nnc(-c3c(-c4ccccc4)nn4ccccc34)cc12`, for which, in [4], the residual activity is 99%.
Regarding `CO[C@@H]1[C@H](N(C)C(=O)c2ccccc2)C[C@H]2O[C@]1(C)n1c3ccccc3c3c4c(c5c6ccccc6n2c5c31)C(=O)NC4`, in experiment [4], the residual activity is 60%.
On to `CC(C)n1cnc2c(NCc3ccccc3)nc(NCCCO)nc21`, for which the residual activity in experiment [4] came to 119%.
For the molecule `O=C1c2ccccc2-[n+]2ccc3c([nH]c4ccccc43)c21`, the residual activity in experiment [4] was found to be 132%.
For `O=c1cc(-c2cccc3c2Sc2ccccc2S3)oc(N2CCOCC2)c1`, the residual activity in [4] worked out at 85%.
Same read-out and setting: with `O=C1NC(=O)c2c1c1c3ccccc3[nH]c1c1[nH]c3cc(Br)ccc3c21` the figure was 90%.
In the case of `Nc1nccc(-c2c(-c3ccc(F)cc3)ncn2C2CCNCC2)n1`, in experiment [4], the residual activity turned out to be 124%.
`N#Cc1cnc2cnc(NCc3cccnc3)cc2c1Nc1ccc(F)c(Cl)c1`: the residual activity in experiment [4] came to 38%.
Regarding `CC(C)(C)n1nc(Cc2cccc3ccccc23)c2c(N)ncnc21`, the residual activity in [4] came to 110%.
The same measure, in the same setting: the value for `O=C(Nc1cccc(Nc2cc(Nc3cccc(C(F)(F)F)c3)ncn2)c1)C1CC1` was 101%; that for `NC(=O)c1ccc(-c2nc(-c3ccc4c(c3)OCCO4)c(-c3ccccn3)[nH]2)cc1` was 86%; that for `Nc1ccc2ncnc(NCCc3ccc(Oc4ccccc4)cc3)c2c1` was 108%.
Consider `CCN(CC)CCCCN1c2ccccc2Oc2ccc(Cl)cc21`, for which the residual activity in experiment [4] was found to be 124%.
As to `CCN(CC)CCNC(=O)c1c(C)[nH]c(/C=C2\C(=O)Nc3ccc(Cl)cc32)c1C`, in [4], the residual activity is 77%.
For the molecule `Oc1ccc(-c2nc(-c3ccc(F)cc3)c(-c3ccncc3)[nH]2)cc1`, the results for the residual activity in [4] and in experiment [12] were 119% and 1%, respectively.
For the molecule `N#C/C(=C(\N)Sc1ccc(N)cc1)c1ccccc1C(F)(F)F`, the residual activity in experiment [4] turned out to be 101%.
As to `CN[C@@H]1C[C@H]2O[C@@](C)([C@@H]1OC)n1c3ccccc3c3c4c(c5c6ccccc6n2c5c31)C(=O)NC4`, the residual activity in experiment [11] was 109%; in [12] it was 99%; in experiment [15], 74% (inactive); in [16] it was 120%; in experiment [17], 87%; in experiment [18] it was 93%. The figures for the residual activity in experiment [7] and in [8] were 101% and 90%, respectively.
Take `Cn1cnc2cc3c(Nc4cccc(Br)c4)ncnc3cc21`: the residual activity in experiment [4] was determined as 89%.
